# In PMC5540273 (PLoS ONE, 2017):
# Where “and” joins values, the source holds several entries; their conditions need not be identical. Identical values can stand only once. Like-named read-outs stand apart in the source and are kept apart here.
# Columns and labels:
# AAK1 = details: n = 1
# ABL1-nonphosphorylated = details: concentration: 1 μM, replicates: in singlicate; n = 1
# ABL1-phosphorylated = details: concentration: 1 μM, replicates: in singlicate; n = 1
# ABL2 = details: n = 1
# ACVR1B = details: concentration: 1 μM, replicates: in singlicate; n = 1
# ACVR1 = details: n = 1
# ACVR2A = details: concentration: 1 μM, replicates: in singlicate; n = 1
# ACVR2B = details: n = 1
# ACVRL1 = details: concentration: 1 μM, replicates: in singlicate; n = 1
# ADCK3 = test system: T1, ADCK3; details: n = 1
# T1 construct: gene CABC1
# ADCK4 = details: n = 1
# AKT1 = details: concentration: 1 μM, replicates: in singlicate; n = 1
# AKT2 = details: n = 1
# AKT3 = details: concentration: 1 μM, replicates: in singlicate; n = 1
# ALK = details: n = 1
# AMPK-alpha1 = test system: T2, AMPK-alpha1; details: n = 1
# T2 construct: gene PRKAA1
# AMPK-alpha2 = test system: T3, AMPK-alpha2; details: n = 1
# T3 construct: gene PRKAA2
# p38-alpha = test system: T4, p38-alpha
# T4 construct: gene MAPK14
# p38-beta = test system: T5, p38-beta
# T5 construct: gene MAPK11
# [1] = concentration: 1 μM, replicates: in singlicate
# [2] = concentration: 1 μM,replicates: in singlicate, 1 µM
# 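Wherever %Inh is given: KINOMEscan kinase panel screen.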
# 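Wherever Kd is given: kd values determined as follow-up on hits from a single-replicate KINOMEscan panel screen.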
structure (smiles),measurement,setting,value
O=C(Nc1ccc2c(c1)OCO2)NC1CCN(c2ccnc(Nc3ccc(F)cc3)n2)C1 (centres unmarked) [GSK1379724],%Inh,AAK1; [1],12%
same,%Inh,ABL1-nonphosphorylated,0%
same,%Inh,ABL1-phosphorylated,0%
same,%Inh,ABL2; [1],9%
same,%Inh,ACVR1B,0%
same,%Inh,ACVR1; [1],0%
same,%Inh,ACVR2A,0%
same,%Inh,ACVR2B; [1],0%
same,%Inh,ACVRL1,0%
same,%Inh,ADCK3; [1],6%
same,%Inh,ADCK4; [1],36%
same,%Inh,AKT1,0%
same,%Inh,AKT2; [1],0%
same,%Inh,AKT3,0%
same,%Inh,ALK; [1],29%
same,%Inh,AMPK-alpha1; [1],10%
same,%Inh,AMPK-alpha2; [1],0%
CSc1nn2c(=O)cc(N3CCOCC3)nc2n1Cc1cccc(C(F)(F)F)c1C [GSK2363608],%Inh,AAK1; [2],3% and 25%
same,%Inh,ABL1-nonphosphorylated,0%
same,%Inh,ABL1-phosphorylated,0%
same,%Inh,ABL2; [2],5% and 17%
same,%Inh,ACVR1B,0%
same,%Inh,ACVR1; [2],0% and 14%
same,%Inh,ACVR2A,0%
same,%Inh,ACVR2B; [2],3% and 0%
same,%Inh,ACVRL1,0%
same,%Inh,ADCK3; [2],5% and 0%
same,%Inh,ADCK4; [2],31% and 22%
same,%Inh,AKT1,0%
same,%Inh,AKT2; [2],9% and 13%
same,%Inh,AKT3,0%
same,%Inh,ALK; [2],23% and 31%
same,%Inh,AMPK-alpha1; [2],0% and 2%
same,%Inh,AMPK-alpha2; [2],14% and 0%
Cl.c1ccc(-c2n[nH]cc2-c2ccnc(-c3ccc(CN4CCOCC4)cc3)c2)nc1 [GW776245],%Inh,AAK1; [1],25%
same,%Inh,ABL1-nonphosphorylated,62%
same,%Inh,ABL1-phosphorylated,61%
same,%Inh,ABL2; [1],0%
same,%Inh,ACVR1B,80%
same,%Inh,ACVR1; [1],7%
same,%Inh,ACVR2A,11%
same,%Inh,ACVR2B; [1],9%
same,%Inh,ACVRL1,0%
same,%Inh,ADCK3; [1],34%
same,%Inh,ADCK4; [1],0%
same,%Inh,AKT1,17%
same,%Inh,AKT2; [1],0%
same,%Inh,AKT3,0%
same,%Inh,ALK; [1],0%
same,%Inh,AMPK-alpha1; [1],0%
same,%Inh,AMPK-alpha2; [1],14%
Cc1cc(-c2ccc3c(c2)CC[C@@H](N[C@@H](C)c2ccccc2)C3)cnc1N.Cl [GW412617],%Inh,AAK1; [1],100%
same,%Inh,ABL1-nonphosphorylated,8%
same,%Inh,ABL1-phosphorylated,9%
same,%Inh,ABL2; [1],6%
same,%Inh,ACVR1B,0%
same,%Inh,ACVR1; [1],34%
same,%Inh,ACVR2A,0%
same,%Inh,ACVR2B; [1],0%
same,%Inh,ACVRL1,37%
same,%Inh,ADCK3; [1],41%
same,%Inh,ADCK4; [1],1%
same,%Inh,AKT1,0%
same,%Inh,AKT2; [1],27%
same,%Inh,AKT3,14%
same,%Inh,ALK; [1],52%
same,%Inh,AMPK-alpha1; [1],2%
same,%Inh,AMPK-alpha2; [1],20%
O=C1NC(=O)C(N2CCc3ccccc32)=C1c1ccccc1Cl [SB-373598],%Inh,AAK1; [1],7%
same,%Inh,ABL1-nonphosphorylated,12%
same,%Inh,ABL1-phosphorylated,97.7%
same,%Inh,ABL2; [1],15%
same,%Inh,ACVR1B,35%
same,%Inh,ACVR1; [1],27%
same,%Inh,ACVR2A,25%
same,%Inh,ACVR2B; [1],33%
same,%Inh,ACVRL1,13%
same,%Inh,ADCK3; [1],17%
same,%Inh,ADCK4; [1],16%
same,%Inh,AKT1,0%
same,%Inh,AKT2; [1],19%
same,%Inh,AKT3,25%
same,%Inh,ALK; [1],4%
same,%Inh,AMPK-alpha1; [1],17%
same,%Inh,AMPK-alpha2; [1],22%
COc1cc2ncnc(Nc3ccc4nc(-c5ccccc5)[nH]c4c3)c2cc1OC.Cl [GW282450],%Inh,AAK1; [1],6%
same,%Inh,ABL1-nonphosphorylated,0%
same,%Inh,ABL1-phosphorylated,0%
same,%Inh,ABL2; [1],5%
same,%Inh,ACVR1B,0%
same,%Inh,ACVR1; [1],0%
same,%Inh,ACVR2A,0%
same,%Inh,ACVR2B; [1],0%
same,%Inh,ACVRL1,0%
same,%Inh,ADCK3; [1],10%
same,%Inh,ADCK4; [1],16%
same,%Inh,AKT1,0%
same,%Inh,AKT2; [1],0%
same,%Inh,AKT3,0%
same,%Inh,ALK; [1],0%
same,%Inh,AMPK-alpha1; [1],0%
same,%Inh,AMPK-alpha2; [1],0%
Cc1cccc(-c2cc(Nc3ccncc3)c3ccccc3n2)n1 [GSK223675],Kd,ZAK,> 10000 nM
same,%Inh,AAK1; [1],12%
same,%Inh,ABL1-nonphosphorylated,0%
same,%Inh,ABL1-phosphorylated,0%
same,%Inh,ABL2; [1],0%
same,%Inh,ACVR1B,88%
same,%Inh,ACVR1; [1],0%
same,%Inh,ACVR2A,0%
same,%Inh,ACVR2B; [1],0%
same,%Inh,ACVRL1,0%
same,%Inh,ADCK3; [1],0%
same,%Inh,ADCK4; [1],11%
same,%Inh,AKT1,0%
same,%Inh,AKT2; [1],0%
same,%Inh,AKT3,0%
same,%Inh,ALK; [1],26%
same,%Inh,AMPK-alpha1; [1],0%
same,%Inh,AMPK-alpha2; [1],8%
CN(C)CCN(C)C(=O)c1cc(-c2ccncc2)c(-c2ccc(Cl)c(O)c2)o1.Cl.Cl [SB-710397],Kd,p38-alpha,740 nM
same,%Inh,AAK1; [1],6%
same,%Inh,ABL1-nonphosphorylated,2%
same,%Inh,ABL1-phosphorylated,6%
same,%Inh,ABL2; [1],17%
same,%Inh,ACVR1B,0%
same,%Inh,ACVR1; [1],0%
same,%Inh,ACVR2A,0%
same,%Inh,ACVR2B; [1],9%
same,%Inh,ACVRL1,0%
same,%Inh,ADCK3; [1],11%
same,%Inh,ADCK4; [1],45%
same,%Inh,AKT1,0%
same,%Inh,AKT2; [1],0%
same,%Inh,AKT3,0%
same,%Inh,ALK; [1],29%
same,%Inh,AMPK-alpha1; [1],0%
same,%Inh,AMPK-alpha2; [1],0%
COc1cccc(NC(=O)NC2CCN(c3ccnc(Nc4ccc(F)cc4)n3)C2)c1 (centres unmarked) [GSK1379721],%Inh,AAK1; [1],5%
same,%Inh,ABL1-nonphosphorylated,0%
same,%Inh,ABL1-phosphorylated,0%
same,%Inh,ABL2; [1],0%
same,%Inh,ACVR1B,0%
same,%Inh,ACVR1; [1],0%
same,%Inh,ACVR2A,100%
same,%Inh,ACVR2B; [1],4%
same,%Inh,ACVRL1,0%
same,%Inh,ADCK3; [1],1%
same,%Inh,ADCK4; [1],22%
same,%Inh,AKT1,0%
same,%Inh,AKT2; [1],0%
same,%Inh,AKT3,0%
same,%Inh,ALK; [1],24%
same,%Inh,AMPK-alpha1; [1],0%
same,%Inh,AMPK-alpha2; [1],0%
Nc1nc(-c2nccs2)c(-c2ccnc3ccccc23)s1 [GW693542],%Inh,AAK1; [1],8%
same,%Inh,ABL1-nonphosphorylated,0%
same,%Inh,ABL1-phosphorylated,6%
same,%Inh,ABL2; [1],15%
same,%Inh,ACVR1B,14%
same,%Inh,ACVR1; [1],10%
same,%Inh,ACVR2A,0%
same,%Inh,ACVR2B; [1],48%
same,%Inh,ACVRL1,15%
same,%Inh,ADCK3; [1],0%
same,%Inh,ADCK4; [1],39%
same,%Inh,AKT1,0%
same,%Inh,AKT2; [1],3%
same,%Inh,AKT3,100%
same,%Inh,ALK; [1],36%
same,%Inh,AMPK-alpha1; [1],0%
same,%Inh,AMPK-alpha2; [1],12%
Cc1ccc(NC(=O)Nc2cc(C(C)(C)C)nn2-c2ccccc2)cc1 [GSK1014915],Kd,p38-alpha,58 nM
same,Kd,p38-beta,540 nM
same,%Inh,AAK1; [1],0%
same,%Inh,ABL1-nonphosphorylated,0%
same,%Inh,ABL1-phosphorylated,2%
same,%Inh,ABL2; [1],14%
same,%Inh,ACVR1B,0%
same,%Inh,ACVR1; [1],7%
same,%Inh,ACVR2A,6%
same,%Inh,ACVR2B; [1],5%
same,%Inh,ACVRL1,5%
same,%Inh,ADCK3; [1],25%
same,%Inh,ADCK4; [1],25%
same,%Inh,AKT1,0%
same,%Inh,AKT2; [1],14%
same,%Inh,AKT3,20%
same,%Inh,ALK; [1],28%
same,%Inh,AMPK-alpha1; [1],0%
same,%Inh,AMPK-alpha2; [1],11%
